The source of these data is ChEMBL document CHEMBL3433997, “St. Jude Leishmania screening dataset” (2016).

Holding throughout (type): functional
Assay [1] deals with Solute carrier family 2, facilitated glucose transporter member 1 (Homo sapiens) (UniProt P11166). Nature of the assay: ST_JUDE_LEISH: Cytotoxicity at 2uM final concentration against transgenic Leishmania Mexicana promastigotes LmGLUT1 that are glucose transport deficient and complemented with the human glucose transporter GLUT1. Activity is measured by DNA content using SYBR green in vitro.
Solute carrier family 2, facilitated glucose transporter member 1 (Homo sapiens), sequence (P11166 whole entry): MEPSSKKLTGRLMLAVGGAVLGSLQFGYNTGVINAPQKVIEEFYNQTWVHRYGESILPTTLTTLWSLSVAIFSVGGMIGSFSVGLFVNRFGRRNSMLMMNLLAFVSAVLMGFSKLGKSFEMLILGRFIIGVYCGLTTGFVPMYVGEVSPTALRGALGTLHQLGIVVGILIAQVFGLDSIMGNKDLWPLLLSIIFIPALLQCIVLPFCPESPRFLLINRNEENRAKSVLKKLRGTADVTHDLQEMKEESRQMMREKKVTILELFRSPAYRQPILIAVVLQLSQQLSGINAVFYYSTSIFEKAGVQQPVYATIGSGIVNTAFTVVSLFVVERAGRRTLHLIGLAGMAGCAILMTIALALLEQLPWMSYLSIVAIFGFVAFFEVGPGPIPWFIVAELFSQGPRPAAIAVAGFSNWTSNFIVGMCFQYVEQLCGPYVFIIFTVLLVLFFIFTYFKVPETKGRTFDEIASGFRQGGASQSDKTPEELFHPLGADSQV

The target of assay [2] is Hexose transporter 1 (Plasmodium falciparum) (UniProt O97467). Nature of the assay: ST_JUDE_LEISH: Cytotoxicity at 2uM final concentration against transgenic Leishmania Mexicana promastigotes LmPfHT that are glucose transport deficient and complemented with the Plasmodium falciparum hexose transporter. Activity is measured by DNA content using SYBR green in vitro.
In assay [3] the target is Glucose transporter (Leishmania mexicana) (UniProt O61059). Description: ST_JUDE_LEISH: Cytotoxicity at 2uM final concentration against transgenic Leishmania Mexicana promastigotes LmGT2 that are glucose transport deficient and complemented with the L. Mexicana glucose transporter 2. Activity is measured by DNA content using SYBR green in vitro.

Usually inhibition stands for the change of the read-out against control, counted positive when it falls. Turning to `CN(C)c1ccc(-c2ccc(C(=O)NC3CCN(Cc4ccc5c(c4)OCCO5)CC3)s2)cc1`, the figures for the inhibition in assay [1], in assay [2] and in assay [3] were 4.82%, 6.3% and 3.8%, respectively.

In the case of `C=CC[C@H](NC(=O)c1ccc(NS(=O)(=O)c2ccc3nc(N)[nH]c(=O)c3c2)cc1)C(=O)OCCCC`, the figures for the inhibition in assay [1], in assay [2] and in assay [3] were 0.58%, 0.62% and 1.67%, respectively.

Consider `CN(CCc1ccccn1)c1cccc2c1nc(-c1cccnc1)n2CCNCc1ccccc1`, for which the results for the inhibition in assay [1], in assay [2] and in assay [3] were 14.8%, 13.4% and 11.3%, respectively.

Consider `O=C(/C=C/c1ccc(Cl)c(Cl)c1)NCCCCCCN1CCN(C(=O)Nc2ccc(OC(F)F)cc2)CC1`, for which the inhibition in assay [1] stood at 5.36%; in assay [2] it was 6.98%; in assay [3] it was 6.38%.

For the molecule `Cc1cccc2nc(-c3cccc(-c4ccc(NC(=O)NCc5ccccc5)cc4)c3)[nH]c12`, the inhibition was found to be 1.51% in assay [1], 2.74% in assay [2] and 1.31% in assay [3].

Take `COC(=O)c1ccc(C(=O)NCCCCN2CCC(c3ccc4c(c3OC)CCCC4)CC2)cc1-c1ccc(C(F)(F)F)cc1`: the inhibition in assay [1] turned out to be 2.23%; in assay [2], 1.47%; in assay [3], 2.29%.

Turning to `COc1cccc(CN2CCCC(COC(c3ccc(F)cc3)c3ccc(F)cc3)C2)c1O` (stereo not drawn), the inhibition was 0.95% in assay [1], 1.89% in assay [2] and -0.91% in assay [3].

For `Cc1cc2c(cc1C(F)(F)F)N(C(=O)Nc1cnc(OCCN(C)C)c(C(F)(F)F)c1)CC2`, the results for the inhibition in assay [1], in assay [2] and in assay [3] were 7.92%, 6.97% and 6.3%, respectively.

For the molecule `N#Cc1ccc(C2CCN(CC[C@H](N)Cc3ccc(Cl)s3)CC2)cc1`, the values for the inhibition in assay [1], in assay [2] and in assay [3] were 22.8%, 10.7% and 15.8%, respectively.

As for `NC1CCN(Cc2cccc(-c3cccc(-c4nc5ccccc5[nH]4)c3)c2)C1` (stereo not drawn), the inhibition in assay [1] is 2.17%; in assay [2], 3.31%; in assay [3], 1.15%.

For `CCn1c(C)c(C)c2cc(C(=O)Nc3ccon3)ccc21`, the inhibition was 1.66% in assay [1], 1.02% in assay [2] and 0.74% in assay [3].

As to `O=C(NCCc1ccccc1)N(Cc1ccccc1-c1cccc(CNCc2ccc3c(c2)OCO3)c1)C1CCN(Cc2ccccc2)CC1`, the inhibition in assay [1] turned out to be 3.72%; in assay [2], 4.3%; in assay [3], 3.13%.

Turning to `CCCCCCN1CCCN(Cc2cccc(C(=O)Nc3ccc(C(C)(C)C)cc3)c2)CC1`, the results for the inhibition in assay [1], in assay [2] and in assay [3] were 1.39%, 0.8% and 0.65%, respectively.

Turning to `CN1CCN(CC(=O)Nc2cccc(-c3ccc(-c4nc5cc(C(F)(F)F)ccc5[nH]4)s3)c2)CC1`, the inhibition is 1.78% in assay [1], 2.7% in assay [2] and 4.37% in assay [3].

Take `CC(C)N1CCN(c2ccc(OCCCCN3CCN(c4cccc(Cl)c4Cl)CC3)cc2Cl)CC1`: the inhibition was -1.28% in assay [1], 0.44% in assay [2] and -2.3% in assay [3].

In the case of `COc1ccc(NC(=O)c2ccc(-c3cc(NC(=O)c4ccnc(N5CCCC5)c4)ccc3C)s2)cc1N1CCN(C)CC1`, the inhibition is -1.75% in assay [1], 0.73% in assay [2] and -1.93% in assay [3].

As for `CNC(=O)c1cnc(Nc2ccc(N3CCN(C)CC3)cc2)nc1Nc1cccc(OC)c1`, the figures for the inhibition in assay [1], in assay [2] and in assay [3] were 3.74%, 2.74% and 5.02%, respectively.

With `Cc1cccc2nc(-c3cccc(-c4ccc(C(=O)NCCc5ccc(O)c(=O)[nH]5)cc4)c3)[nH]c12`, the results for the inhibition in assay [1], in assay [2] and in assay [3] were 2.16%, 1.89% and 2.33%, respectively.

With `Oc1ccc(Cc2ccccc2)cc1CNC1CCCCC1`, the inhibition in assay [1] came to 1.43%; in assay [2], 1.57%; in assay [3], 1.87%.

As for `Cc1cccc(CNc2nccc3[nH]c4ccccc4c23)c1`, the inhibition in assay [1] was 4.82%; in assay [2] it was 4.77%; in assay [3], 1.28%.

Consider `Cc1nc(C)c(-c2ccc(-c3ccc(F)cc3)cc2)c(O)c1Br`, for which the inhibition is 0.18% in assay [1], -0.09% in assay [2] and -1.77% in assay [3].

Take `CCOC(=O)c1cn(CC)c2cc(N3CCCCCC3)c(F)cc2c1=O`: the inhibition in assay [1] was 10.3%; in assay [2], 4.48%; in assay [3], 3.87%.

As to `Cc1ccccc1N1CCN(c2ccc(C(=O)NC(C)C)cn2)CC1`, the results for the inhibition in assay [1], in assay [2] and in assay [3] were 0.52%, -0.59% and -1.79%, respectively.

For `CCCCCCNC(=N)c1ccc(OCCCCCOc2ccc(C(=N)NCCCCCC)cc2)cc1`, the inhibition in assay [1] came to 58.5%; in assay [2] it was 59.4%; in assay [3], 37.2%.

In the case of `Cc1nn(-c2ccccc2)c2nc(-c3ccccc3)cc(C(=O)N3CCOCC3)c12`, the inhibition in assay [1] is 1.26%; in assay [2] it was 0.16%; in assay [3], -2.24%.

Regarding `CCCCNc1c(CC)c(C)c(C#N)c2nc3ccccc3n12`, the inhibition in assay [1] amounted to 29.1%; in assay [2], 51.4%; in assay [3] it was 21.8%.

`COc1cc(CN/C(=N/c2ccc(-c3ccccc3)cc2)Nc2ccc(C#N)cc2O)cc(OC)c1`: the results for the inhibition in assay [1], in assay [2] and in assay [3] were 1.7%, 0.59% and 0.77%, respectively.

`CC(C)c1cc(N)c2cc(NC(=O)COCC(=O)Nc3ccc4nc(C(C)C)cc(N)c4c3)ccc2n1`: the results for the inhibition in assay [1], in assay [2] and in assay [3] were 5.18%, 5.67% and 5.02%, respectively.

For `O=S(=O)(NCCN1CCCC1)c1ccc(-c2cccc(CNC3Cc4ccccc4C3)c2)cc1`, the values for the inhibition in assay [1], in assay [2] and in assay [3] were 2.76%, 8.98% and 6.15%, respectively.

With `N=C(N)NN=Cc1c2ccccc2c(Cl)c2c(Cl)cccc12`, the inhibition in assay [1] stood at 24.6%; in assay [2], 26.2%; in assay [3] it was 10.2%.

Take `COc1ccc(Nc2nccc(N3CCC(NC(=O)c4cccc(C#N)c4)C3)n2)cc1` (stereo not drawn): the inhibition was 2.52% in assay [1], 4.34% in assay [2] and 3.91% in assay [3].

Turning to `COC(=O)c1ccc(CC(C)NCC(O)c2ccc(C(O)CNC(C)Cc3ccc(C(=O)OC)cc3)cc2)cc1` (stereo not drawn), the figures for the inhibition in assay [1], in assay [2] and in assay [3] were -0.44%, 1.69% and 0.96%, respectively.

On to `COc1ccc(Cl)cc1NC(=O)Nc1ccc2c(c1)CCN(C1CCC1)CC2`, for which the inhibition in assay [1] amounted to 2.26%; in assay [2], 0.44%; in assay [3], 1.36%.

Take `CC(=O)c1ccccc1OCCSc1nnc(Cc2cccs2)n1C1CCCCC1`: the inhibition in assay [1] amounted to 1.7%; in assay [2], 2.09%; in assay [3], 1.75%.

As for `COc1ccc2nccc([C@@H](O)CN3CCC(NCc4nc5cc(F)c(F)cc5[nH]4)CC3)c2c1`, the inhibition in assay [1] was 0.88%; in assay [2] it was 2.26%; in assay [3], -0.99%.

`CCc1cccc(OCC2CCCN(c3ccc(C(=O)NC4CC4)cn3)C2)c1` (stereo not drawn): the inhibition was determined as 4.71% in assay [1], 3.55% in assay [2] and 3.3% in assay [3].
